# Screens: PubChem, National Center for Advancing Translational Sciences (NCATS)
# CtBP-E1A blk: inhibitors of CtBP/E1A interaction; AlphaScreen GST-E1A/His-CtBP binding, 1536-well; stronger effect = lower value; activity change, % (no concentration beside the values); 340,000 compounds, 0.49% hits; AID 651724; in the data active means activity change below about -65%; inconclusive means mostly about -30% to -63%
#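 AlphaScreen with 125 nM GST-E1A and 125 nM His-CtBP (5X stocks) in Tris pH 8.0, 300 mM NaCl, BSA, Tween 20, TCEP. Compounds preincubated 2 h at 37 deg C, then glutathione donor/nickel acceptor beads added for 1 h at 37 deg C in dark.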
# TDP1 block: TDP1 (human) enzyme inhibition; recombinant TDP1, AlphaScreen DNA substrate cleavage; 350,000 compounds, 0.28% hits; AID 485290; Potency, µM (titrated, usually from 130 µM), for the others: top-dose activity change, negative = inhibition, usual class: inhibitors; further: potency means the concentration at half of the fitted maximal effect; nearly all actives have a fitted effect of over 40% in size
#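 Steps: enzyme plus compound, 15 min RT; add biotin/phosphotyrosine-FITC oligonucleotide (15 nM final), react 5 min; add donor/acceptor beads (10 ug/ml final), 10 min; read AlphaScreen. Tdp1 at 1 nM final.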
# DT40 TDP1 CPT: growth inhibition of DT40 Tdp1-/-;hTDP1 cells with camptothecin (screen for TDP1 inhibitors); chicken DT40 Tdp1-/-;hTDP1 cells + 20 nM CPT, ATP luminescence, 48 h; Potency, µM (top dose mostly 46.2 µM), without a hit: at the highest dose activity change, negative = growth inhibition, actives largely listed as inhibitors; 420,000 compounds, 12% hits; further: potency means the concentration at half of the fitted maximal effect; nearly all actives have a fitted effect of over 55% in size
#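 Chicken DT40 Tdp1-/- cells stably complemented with human TDP1 were seeded at 400 cells/well in medium containing 20 nM camptothecin, exposed to pin-transferred compounds, and grown at 37 °C for at least 48 hr. Viability was read as ATP luminescence.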
# IL-1B inflam inh: inhibitors of inflammasome signaling (IL-1 beta secretion) | THP-1 LPS/ATP IL-1B secretion, AlphaLISA, 16 h; stronger effect = lower value | activity change, % at 57.5 µM | 360,000 compounds, 4.7% hits | AID 743279; in the data active means activity change below about -50%; inconclusive means mostly about -30% to -49%
#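 Secreted IL-1B measured by AlphaLISA bead assay after 16 h compound exposure of THP-1 cells; compounds (final up to 57.5 uM) added 1 h before LPS (250 ng/mL) and ATP (1.25 mM) stimulation; lower signal means less secretion.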
# TDP1 cell noCPT: qHTS for Inhibitors of human tyrosyl-DNA phosphodiesterase 1 (TDP1): qHTS in cells in absence of CPT | DT40 Tdp1-/- hTDP1 cells, no CPT, ATP luminescence, 48 h | Potency, µM (doses to about 46.2 µM), without a hit: at the highest dose activity change, negative = growth inhibition, usual class: inhibitors | 420,000 compounds, 15% hits | AID 686978, 2013; further: potency means the concentration at half of the fitted maximal effect; nearly all actives have a fitted effect of over 55% in size
#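 Growth kinetics read by CellTiter-Glo luminescence after ≥48 hr at 37 °C. Cells: DT40 Tdp1-/- stably carrying human TDP1, 400 per well, compound exposure in the absence of CPT (DMSO vehicle).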
# Six1-Eya2 inh: Six1/Eya2 interaction inhibition | Q15475+O00167 | AlphaScreen GST-Six1/His-Eya2 binding, biochemical; stronger effect = lower value | activity change, % (no concentration beside the values) | 360,000 compounds, 0.56% hits; in the data active means activity change below about -65%; inconclusive means mostly about -30% to -63%
# Target sequence (O00167 whole entry, looked up): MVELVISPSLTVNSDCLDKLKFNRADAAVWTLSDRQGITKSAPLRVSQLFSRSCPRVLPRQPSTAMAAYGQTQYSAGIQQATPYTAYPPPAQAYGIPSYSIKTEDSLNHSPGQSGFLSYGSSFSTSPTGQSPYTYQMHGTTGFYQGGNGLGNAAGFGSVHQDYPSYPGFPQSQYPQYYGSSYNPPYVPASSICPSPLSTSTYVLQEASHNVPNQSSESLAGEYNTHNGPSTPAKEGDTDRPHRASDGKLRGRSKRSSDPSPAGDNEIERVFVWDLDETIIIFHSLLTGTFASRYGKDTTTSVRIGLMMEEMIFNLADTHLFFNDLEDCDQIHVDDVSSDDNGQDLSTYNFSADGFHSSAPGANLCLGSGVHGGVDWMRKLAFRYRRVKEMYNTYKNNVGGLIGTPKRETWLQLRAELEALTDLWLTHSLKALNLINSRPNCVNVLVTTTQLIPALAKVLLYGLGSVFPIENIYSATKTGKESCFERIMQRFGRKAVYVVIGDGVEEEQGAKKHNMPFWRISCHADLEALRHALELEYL
# Target sequence (Q15475 whole entry, looked up): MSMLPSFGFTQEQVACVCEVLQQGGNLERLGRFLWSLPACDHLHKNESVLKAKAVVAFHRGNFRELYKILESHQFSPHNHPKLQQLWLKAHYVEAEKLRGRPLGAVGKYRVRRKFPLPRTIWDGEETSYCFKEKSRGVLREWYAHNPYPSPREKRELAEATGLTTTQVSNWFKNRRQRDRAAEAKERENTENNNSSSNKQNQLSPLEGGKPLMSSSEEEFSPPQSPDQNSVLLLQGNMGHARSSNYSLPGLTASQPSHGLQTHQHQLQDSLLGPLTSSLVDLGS
#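 Compounds are tested against tagged Six1 and Eya2 proteins bridged by glutathione donor and nickel acceptor beads; after a one-hour incubation at 37 °C without light, AlphaScreen emission is recorded.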
# * hit, by the source's call; ? = inconclusive; . = no result given; [ ] = dose if it differs, or a comment. The list is not random: actives were taken first. Their share in the collection is about 18%. Unless noted, the call rests on the fitted dose curve; in most records, active means well fitted curve in the direction sought with a large enough effect; inconclusive means small, poorly fitted or top-dose-only effect, or another doubt; inactive means no such curve, though single readings can be large; an effect the other way counts as inactive or inconclusive. On the % scale 0 is the no-effect control and ±100 the full control effect.
SMILES,CtBP-E1A blk,TDP1 block,DT40 TDP1 CPT,IL-1B inflam inh,TDP1 cell noCPT,Six1-Eya2 inh
CN(CC(=O)N1CCN(c2cccc(Cl)c2)CC1)S(=O)(=O)c1cccs1,-5,0%,?,?,16µM*,1
C#CCN(C[C@@H]1[C@@H](OC(=O)Nc2cccs2)[C@@H](OC(=O)Nc2cccs2)Cn2c(=O)ccc(=O)n21)S(=O)(=O)c1ccc(C)cc1,-9,.,2.9µM*,-107*,3.3µM*,-5
COc1ccc(-c2nc3ccccc3n2OC(C)C(=O)O)cc1 (stereo not given),0,5%,-6%,5,-19%,-5
COc1ccc(C(=O)NCc2nnc(SCC(=O)N3CCCCCC3)o2)cc1OC,.,0%,7%,9,-19%,5
Nc1ncnc(Nc2ccc(F)cc2)n1,-1,-2%,6%,14,15%,0
COCCn1c(=O)[nH]c2cc(C(=O)N3CCN(c4cccc(C(F)(F)F)c4)CC3)ccc2c1=O,-2,.,21µM*,-7,13µM*,1
CC1CCn2c(nc3cc(C(=O)NCc4ccc(F)cc4)ccc32)C1 (stereo not given),.,5%,-24%,.,?,.
CC(=O)c1cccc(NC(=O)C2Cc3c(-c4cccc(F)c4)ccnc3O2)c1 (stereo not given),-4,.,18µM*,0,?,4
CC(C)OC(=O)Nc1ccc2c(c1)N(C(=O)N1CCN(C)CC1)c1ccccc1CC2,0,.,12µM*,-28,13µM*,7
O=C(COC(=O)c1ccccc1NS(=O)(=O)c1cccs1)NC1CCCCC1,3,0%,1%,18,-27%,-12
CCCC1=Nc2cc(C(=O)NCCN3CCOCC3)ccc2Sc2ccccc21,-5,4%,-26%,6,1%,-2
COc1cc(NC(=O)COc2ccc(-n3cnnn3)cc2)cc(OC)c1OC,-5,0%,23µM*,-10,?,3
O=C(Nc1ccc(-c2nc3cc(NC(=O)c4ccccc4F)ccc3o2)cc1)c1ccccc1F,.,-2%,15µM*,.,13µM*,.
COc1cc2c(cc1OC)CN(C(=O)c1cc(Cl)nc(Cl)c1)CC2,-13,.,?,-8,?,-4
O=C1CC(=C(c2ccccc2)c2ccccc2)C(=O)N1CCCCN1CCN(c2cccc(Cl)c2)CC1,?,5%,15µM*,?,18µM*,?
CC(=O)Nc1ccc(N(C(=O)CNC(=O)c2ccco2)C(C(=O)NCC2CCCO2)c2ccccc2)cc1 (stereo not given),-7,0%,?,10,-3%,0
COCCn1c(=O)[nH]c2cc(C(=O)NCc3ccccc3Cl)ccc2c1=O,.,6%,?,.,?,.
Cc1csc(N/N=C\c2cccnc2)n1,.,5%,2.9µM*,19,5.2µM*,2
CCOc1ccccc1NC(=O)c1c(NC(=O)C(C)Oc2ccc(Cl)cc2)sc2c1CCCCC2 (stereo not given),.,3%[12.3 µM],-29%,.,?,.
C[C@@H]1CN([C@@H](C)CO)C(=O)c2cccc(NC(=O)Nc3ccc(F)cc3)c2O[C@@H]1CN(C)Cc1ccc(Oc2ccccc2)cc1,-29,4%,13µM*,19,18µM*,-18
Cc1ccccc1-n1c(Cc2cccs2)n[nH]c1=S,-10,-2%,-9%,-15,3%,-8
Cc1ccc(NC(=O)c2nc(S(C)(=O)=O)ncc2N(Cc2ccco2)Cc2ccco2)cc1C,.,3%,?,.,?,.
COC(=O)c1ccc(N2C(=O)C3CC(C)=C(C)CC3C2=O)cc1 (stereo not given),4,0%,0%,24,0%,9
O=C(COC(=O)c1ccccc1C(=O)c1ccc(Cl)cc1)NCc1ccccc1,.,0%,?,-69*,18µM*,-1
COC(=O)c1cnc(Oc2ccc(NC(=O)NC(=O)c3c(OC)cccc3OC)cc2)cc1C(F)(F)F,7,-6%,1.2µM*,47,1.3µM*,4
SMILES,CtBP-E1A blk,TDP1 block,DT40 TDP1 CPT,IL-1B inflam inh,TDP1 cell noCPT,Six1-Eya2 inh
Cc1nnc(N/N=C/c2ccc(O)c([N+](=O)[O-])c2)[nH]c1=O,?,2%,-16%,1,-19%,?
CCCCN(CCCC)C(=O)c1cc2ccccc2c(=O)o1,13,-3%,?,6,16µM*,3
Cc1cc(O)c(C=O)c2c1C(=O)Oc1c(C)c(O)c3c(c1O2)C(O)OC3=O (stereo not given),.,7.9µM*,9%,.,0%,.
COc1ccc(NS(=O)(=O)c2cnc[nH]2)cc1,-14,1%,0%,0,3%,-2
CCn1nc(C)c(Br)c1-c1nc(-c2cccc(C)c2)no1,.,-2%,-14%,17,-25%,5
Cc1ccc2c(c1)C1CN(C)CCC1N2S(=O)(=O)c1ccc(C#N)cc1 (stereo not given),.,1%[56.1 µM],-14%,-29,-26%,0
Cc1ccc(-c2nc3ccc(Cl)cn3c2Cc2ccsc2)cc1,-3,.,?,5,?,-4
O=C1c2ccccc2-c2onc3c(N4CCN(CCO)CC4)cc(N4CCN(C(=O)c5ccco5)CC4)c1c23,-75*,15%,?,?,15µM*,?
CC(C)N(CCNC(=O)c1ccc(CS(=O)(=O)c2c(Cl)cccc2Cl)o1)Cc1ccccc1,-4,4%,21µM*,-8,?,-3
COc1ccccc1CNC(=O)CNC(=O)Cn1cnc2ccccc2c1=O,5,3%,9%,2,-5%,-2
CCOc1ccc(C2CC(=O)c3c([nH]c(C(=O)OC4CCCCCC4)c3C)C2)cc1 (stereo not given),.,-1%,?,.,?,.
CN(C)CCCN1c2ccccc2CCc2ccc(Cl)cc21,-19,5%,15µM*,?,10µM*,-4
CC1(C)CC2(CC(c3ccccc3F)c3cc(Cl)c(O)cc3O2)NC(=S)N1 (stereo not given),.,8%,2.1µM*,-4,3.7µM*,-7
CCOc1ccc(NC(=O)N2CCN(c3ccc(Cl)c(Cl)c3)CC2)cc1,.,7%,?,.,1.3µM*,.
COc1ccc(-c2cc(NC=O)c3ncc(-c4cccc(C(=O)N(C)C)c4)n3c2)cn1,-15,.,23µM*,-8,16µM*,-24
CN(C(=O)CO/N=C/c1ccc(Cl)cc1)c1ccccc1,0,5%,-18%,-51*,-25%,2
